Measurements published in the supplement of paper PMC9492666.
Structures can show the parent of a compound that is named as a salt.

What was measured:
[1] = tested on: HCC1937; assay: relative cell viability, compound + erastin, vs DMSO (fraction of DMSO control); higher = less growth inhibition; conditions: 72 h
[2] = tested on: MDA-MB-231; assay: as above; conditions: 72 h
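Further: viability read by CCK-8 kit in 96-well plates, part of a combination screen pairing lipid-metabolism-targeting compounds with erastin.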

| Compound | relative cell viability [1] | relative cell viability [2] |
| --- | --- | --- |
| O=C(c1ccc(NS(=O)(=O)c2cccc3cccnc23)cc1)N1CCN(CC2CC2)CC1 [Mitapivat] + CCOc1ccccc1-n1c(C(C)N2CCN(C(=O)COc3ccc(Cl)cc3)CC2)nc2ccccc2c1=O [erastin] | 0.596 | 0.638 |
| CN(C)C(=N)NC(=N)N [Metformin] + CCOc1ccccc1-n1c(C(C)N2CCN(C(=O)COc3ccc(Cl)cc3)CC2)nc2ccccc2c1=O [erastin] | 0.63 | 0.546 |
| COc1ccc(CN2CCC(c3ccc4nc(C(=O)N5CCN(Cc6ccc(C(F)(F)F)cc6)CC5)[nH]c4c3)CC2)cn1 + CCOc1ccccc1-n1c(C(C)N2CCN(C(=O)COc3ccc(Cl)cc3)CC2)nc2ccccc2c1=O [erastin] | 0.569 | 0.585 |
| CC[C@@H]1/C=C(\C)C[C@H](C)C[C@H](OC)[C@H]2O[C@@](O)(C(=O)C(=O)N3CCCC[C@H]3C(=O)O[C@H](/C(C)=C/[C@@H]3CC[C@@H](O)[C@H](OC)C3)[C@H](C)[C@@H](O)CC1=O)[C@H](C)C[C@@H]2OC [Ascomycin] + CCOc1ccccc1-n1c(C(C)N2CCN(C(=O)COc3ccc(Cl)cc3)CC2)nc2ccccc2c1=O [erastin] | 0.086 | 0.303 |
| O=C(OC(C(F)(F)F)C(F)(F)F)N1CCC(C(O)(c2ccc3c(c2)OCO3)c2ccc3c(c2)OCO3)CC1 + CCOc1ccccc1-n1c(C(C)N2CCN(C(=O)COc3ccc(Cl)cc3)CC2)nc2ccccc2c1=O [erastin] | 0.53 | 0.546 |
| CSc1ccc(C(=O)/C=C/c2cc(C)c(OC(C)(C)C(=O)O)c(C)c2)cc1 [Elafibranor] + CCOc1ccccc1-n1c(C(C)N2CCN(C(=O)COc3ccc(Cl)cc3)CC2)nc2ccccc2c1=O [erastin] | 0.858 | 0.602 |
| CCOC(=O)c1c(NC(=O)CN2CCN(C(=O)c3ccco3)CC2)sc2c1CCC2 + CCOc1ccccc1-n1c(C(C)N2CCN(C(=O)COc3ccc(Cl)cc3)CC2)nc2ccccc2c1=O [erastin] | 0.647 | 0.839 |
| Cc1ccc(Oc2nc3cc(-c4ccc(-c5ccccc5)cc4)c(Cl)cc3[nH]2)cc1C(=O)O + CCOc1ccccc1-n1c(C(C)N2CCN(C(=O)COc3ccc(Cl)cc3)CC2)nc2ccccc2c1=O [erastin] | 0.553 | 0.629 |
| CCc1c(C(=O)C(N)=O)c2c(OCC(=O)O)cccc2n1Cc1ccccc1 [Varespladib] + CCOc1ccccc1-n1c(C(C)N2CCN(C(=O)COc3ccc(Cl)cc3)CC2)nc2ccccc2c1=O [erastin] | 0.547 | 0.652 |
| O=S(=O)(Nc1ccc(C(O)(C(F)(F)F)C(F)(F)F)cc1)c1cccs1 + CCOc1ccccc1-n1c(C(C)N2CCN(C(=O)COc3ccc(Cl)cc3)CC2)nc2ccccc2c1=O [erastin] | 0.652 | 0.568 |
| CCCCCC=CC(=O)CCc1ccc(O)c(OC)c1 [6-Shogaol] + CCOc1ccccc1-n1c(C(C)N2CCN(C(=O)COc3ccc(Cl)cc3)CC2)nc2ccccc2c1=O [erastin] | 0.639 | 0.559 |
| CCC1=N[C@H]2C[C@@]3(C(=O)N(OC)c4ccccc43)[C@H]3CC1[C@@H]2CO3 [Humantenmine] + CCOc1ccccc1-n1c(C(C)N2CCN(C(=O)COc3ccc(Cl)cc3)CC2)nc2ccccc2c1=O [erastin] | 0.573 | 0.63 |
| Cc1c2c(=O)n(-c3ccccc3Cl)[nH]c2cc(=O)n1Cc1ccccn1 + CCOc1ccccc1-n1c(C(C)N2CCN(C(=O)COc3ccc(Cl)cc3)CC2)nc2ccccc2c1=O [erastin] | 0.72 | 0.784 |
| CCCc1c(OCCCOc2ccc(OCC(=O)O)cc2)ccc(C(C)=O)c1O + CCOc1ccccc1-n1c(C(C)N2CCN(C(=O)COc3ccc(Cl)cc3)CC2)nc2ccccc2c1=O [erastin] | 0.752 | 0.833 |
| O=C(O)c1c[nH]c2cc(Cl)c(-c3ccc(C4(O)CCC4)cc3)cc12 + CCOc1ccccc1-n1c(C(C)N2CCN(C(=O)COc3ccc(Cl)cc3)CC2)nc2ccccc2c1=O [erastin] | 0.599 | 0.677 |
| O=c1c(-c2ccc(O)cc2)coc2cc(O)ccc12 [Daidzein] + CCOc1ccccc1-n1c(C(C)N2CCN(C(=O)COc3ccc(Cl)cc3)CC2)nc2ccccc2c1=O [erastin] | 0.827 | 0.619 |
| O=C(NCCN1CCC2(CC1)C(=O)NCN2c1ccccc1)c1ccc2ccccc2c1 + CCOc1ccccc1-n1c(C(C)N2CCN(C(=O)COc3ccc(Cl)cc3)CC2)nc2ccccc2c1=O [erastin] | 0.392 | 0.589 |
| Cc1c(C(=O)NN2CCOCC2)nn(-c2ccc(Cl)cc2Cl)c1-c1ccc(I)cc1 + CCOc1ccccc1-n1c(C(C)N2CCN(C(=O)COc3ccc(Cl)cc3)CC2)nc2ccccc2c1=O [erastin] | 0.1 | 0.325 |

| Compound | relative cell viability [1] | relative cell viability [2] |
| --- | --- | --- |
| O=C(O)CN(CC(=O)O)c1ccccc1OCCOc1ccccc1N(CC(=O)O)CC(=O)O + CCOc1ccccc1-n1c(C(C)N2CCN(C(=O)COc3ccc(Cl)cc3)CC2)nc2ccccc2c1=O [erastin] | 0.597 | 0.765 |
| CN1CCN(C(=O)C2C(C(=O)O)[C@H]3CC[C@@H]2O3)CC1 (some centres not stated) + CCOc1ccccc1-n1c(C(C)N2CCN(C(=O)COc3ccc(Cl)cc3)CC2)nc2ccccc2c1=O [erastin] | 0.278 | 0.394 |
| CN1CC(O)C2=C/C(=N/NC(N)=O)C(=O)C=C21 (configuration not stated) [Carbazochrome] + CCOc1ccccc1-n1c(C(C)N2CCN(C(=O)COc3ccc(Cl)cc3)CC2)nc2ccccc2c1=O [erastin] | 0.484 | 0.682 |
| Cc1c(C)c2c(c(C)c1O)CCC(C)(COc1ccc(CC3SC(=O)NC3=O)cc1)O2 (configuration not stated) [Troglitazone] + CCOc1ccccc1-n1c(C(C)N2CCN(C(=O)COc3ccc(Cl)cc3)CC2)nc2ccccc2c1=O [erastin] | 0.641 | 0.669 |
| C=C[C@H]1CN2CC[C@H]1C[C@@H]2[C@@H](O)c1ccnc2ccc(OC)cc12 [Quinidine sulfate] + CCOc1ccccc1-n1c(C(C)N2CCN(C(=O)COc3ccc(Cl)cc3)CC2)nc2ccccc2c1=O [erastin] | 0.7 | 0.398 |
| CC(C)(Oc1ccc(C(=O)c2ccc(Cl)cc2)cc1)C(=O)O [Choline Fenofibrate] + CCOc1ccccc1-n1c(C(C)N2CCN(C(=O)COc3ccc(Cl)cc3)CC2)nc2ccccc2c1=O [erastin] | 0.848 | 0.662 |
| COc1ccc2c(c1)c(CC(=O)O)c(C)n2C(=O)c1ccc(Cl)cc1 [Indometacin] + CCOc1ccccc1-n1c(C(C)N2CCN(C(=O)COc3ccc(Cl)cc3)CC2)nc2ccccc2c1=O [erastin] | 0.941 | 0.639 |
| C[C@@H]1C(=O)O[C@H]2[C@H](O)[C@@]34O[C@@H]5OC(=O)[C@H](O)[C@@]56[C@H](C(C)(C)C)[C@H](O)C(OC3=O)[C@]64[C@@]12O (some centres not stated) [Ginkgolide C] + CCOc1ccccc1-n1c(C(C)N2CCN(C(=O)COc3ccc(Cl)cc3)CC2)nc2ccccc2c1=O [erastin] | 0.697 | 0.747 |
| Cc1nc2c([nH]1)c(=O)n(C)c(=O)n2Cc1ccco1 [Furafylline] + CCOc1ccccc1-n1c(C(C)N2CCN(C(=O)COc3ccc(Cl)cc3)CC2)nc2ccccc2c1=O [erastin] | 0.672 | 0.767 |
| Cc1c(C(=O)Nc2ccc(CO)cc2)nnn1Cc1ccc(Cl)c(Cl)c1 + CCOc1ccccc1-n1c(C(C)N2CCN(C(=O)COc3ccc(Cl)cc3)CC2)nc2ccccc2c1=O [erastin] | 0.684 | 0.733 |
| O=S(=O)(O)c1ccc2cc(N=Nc3cc(S(=O)(=O)O)c4cccnc4c3O)ccc2c1 + CCOc1ccccc1-n1c(C(C)N2CCN(C(=O)COc3ccc(Cl)cc3)CC2)nc2ccccc2c1=O [erastin] | 0.741 | 0.595 |
| CC(=O)Oc1cc(C(F)(F)F)ccc1C(=O)O [Triflusal] + CCOc1ccccc1-n1c(C(C)N2CCN(C(=O)COc3ccc(Cl)cc3)CC2)nc2ccccc2c1=O [erastin] | 0.751 | 0.648 |
| Cc1cc(=O)oc2c(O)c(O)ccc12 [7,8-Dihydroxy-4-methylcoumarin] + CCOc1ccccc1-n1c(C(C)N2CCN(C(=O)COc3ccc(Cl)cc3)CC2)nc2ccccc2c1=O [erastin] | 0.489 | 0.881 |
| COc1ccc(-c2cc(=O)c3c(O)c(OC)c(O)cc3o2)cc1OC [Eupatilin] + CCOc1ccccc1-n1c(C(C)N2CCN(C(=O)COc3ccc(Cl)cc3)CC2)nc2ccccc2c1=O [erastin] | 0.431 | 0.617 |
| O=c1c(O[C@@H]2O[C@H](CO)[C@@H](O)[C@H](O)[C@H]2O)c(-c2ccc(O)cc2)oc2cc(O)cc(O)c12 [Astragalin] + CCOc1ccccc1-n1c(C(C)N2CCN(C(=O)COc3ccc(Cl)cc3)CC2)nc2ccccc2c1=O [erastin] | 0.584 | 0.749 |
| CCCCCCS(=O)(=O)NC(=O)c1ccc(CSCc2ccc(-c3ccccc3)cc2)cc1 + CCOc1ccccc1-n1c(C(C)N2CCN(C(=O)COc3ccc(Cl)cc3)CC2)nc2ccccc2c1=O [erastin] | 0.705 | 0.733 |
| O=C1c2cccc(O)c2C(=O)c2c(O)cccc21 [Antrapurol] + CCOc1ccccc1-n1c(C(C)N2CCN(C(=O)COc3ccc(Cl)cc3)CC2)nc2ccccc2c1=O [erastin] | 0.735 | 0.903 |
| CC(C)c1c(C(=O)Nc2ccccc2)c(-c2ccccc2)c(-c2ccc(F)cc2)n1CC[C@@H](O)C[C@@H](O)CC(=O)O [Atorvastatin Calcium] + CCOc1ccccc1-n1c(C(C)N2CCN(C(=O)COc3ccc(Cl)cc3)CC2)nc2ccccc2c1=O [erastin] | 0.357 | 0.337 |
